Experimental data as given in the supplement of paper PMC6555819.

What was measured:
Assay in all cases: PBM binding z-score (relative to random genomic background probes); higher = stronger binding; sequences stand for … in GC…GCGATTGACAGCGTAGAATGAAGG
[1] = tested on: FXR:RXRa (NR concentration 270 nM, RXRa partner concentration 90 nM)
Outline: (§1)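 Custom Agilent 4×180K protein-binding microarrays carried double-stranded probes. Their 34-nt variable regions held direct-repeat seeds, single-nucleotide variants, half-site ablations and random human genomic background sequences. Arrays were incubated 1 h with ligand-free nuclear receptor dimers in PBS pH 7.4, 2% milk, 0.02% Triton X-100, 1 mM DTT, 0.2 mg/mL BSA and 0.4 mg/ml salmon testes DNA. Antibodies against each partner (one per run) detected binding, and scanned fluorescence was regression-normalized. Binding z-scores use random background probes as reference.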

[2] = tested on: LXRa:RXRa (NR concentration 270 nM, RXRa partner concentration 90 nM)
Outline: as §1

[3] = tested on: LXRa homodimer (NR concentration 270 nM)
Outline: as §1

[4] = tested on: LXRb:RXRa (NR concentration 270 nM, RXRa partner concentration 90 nM)
Outline: as §1

[5] = tested on: LXRb homodimer (NR concentration 270 nM)
Outline: as §1

[6] = tested on: PPARa:RXRa (NR concentration 270 nM, RXRa partner concentration 90 nM)
Outline: as §1

[7] = tested on: PPARg:RXRa (NR concentration 180 nM, RXRa partner concentration 90 nM)
Outline: as §1

[8] = tested on: PPARg:RXRa 270nM:90nM, anti-RXR (NR concentration 270 nM, RXRa partner concentration 90 nM)
Outline: as §1

[9] = tested on: PPARg:RXRa 30nM:10nM, anti-RXR (NR concentration 30 nM, RXRa partner concentration 10 nM)
Outline: as §1

[10] = tested on: PPARg:RXRa 90nM:30nM, anti-RXR (NR concentration 90 nM, RXRa partner concentration 30 nM)
Outline: as §1

[11] = tested on: PPARg:RXRa DBDmut IVT, anti-RXR (DBD mutation: RXRa K156A/R161A, NR concentration 270 nM, RXRa partner concentration 90 nM)
Outline: as §1

[12] = tested on: PPARg:RXRa IVT, anti-PPARg (NR concentration 270 nM, RXRa partner concentration 90 nM)
Outline: as §1

[13] = tested on: PPARg DBDmut:RXRa IVT, anti-PPARg (DBD mutation: PPARg1 K132A/R137A, NR concentration 270 nM, RXRa partner concentration 90 nM)
Outline: as §1

[14] = tested on: PPARg DBDmut IVT, anti-PPARg (DBD mutation: PPARg1 K132A/R137A, NR concentration 270 nM)
Outline: as §1

[15] = tested on: PPARg homodimer (NR concentration 180 nM)
Outline: as §1

[16] = tested on: PXR:RXRa (NR concentration 270 nM, RXRa partner concentration 90 nM)
Outline: as §1

[17] = tested on: PXR homodimer (NR concentration 270 nM)
Outline: as §1

[18] = tested on: RARa:RXR (NR concentration 270 nM, RXRa partner concentration 90 nM)
Outline: as §1

[19] = tested on: RARa homodimer (NR concentration 270 nM)
Outline: as §1

[20] = tested on: RARb:RXRa (NR concentration 270 nM, RXRa partner concentration 90 nM)
Outline: as §1

Sequence | PBM binding z-score [1] | PBM binding z-score [2] | PBM binding z-score [3] | PBM binding z-score [4] | PBM binding z-score [5] | PBM binding z-score [6] | PBM binding z-score [7] | PBM binding z-score [8] | PBM binding z-score [9] | PBM binding z-score [10] | PBM binding z-score [11] | PBM binding z-score [12] | PBM binding z-score [13] | PBM binding z-score [14] | PBM binding z-score [15] | PBM binding z-score [16] | PBM binding z-score [17] | PBM binding z-score [18] | PBM binding z-score [19] | PBM binding z-score [20]
CAAACTAGGTCACCGGAAGGACAAAGTCCGCATG | 4.67 | 3.57 | 0.547 | 2.71 | 0.36 | 5.63 | 9.49 | 7.51 | 6.09 | 7.18 | 8.34 | 9.2 | 4.33 | 1.54 | 2.4 | 2.89 | 0.127 | 4.17 | 0.734 | 4.69
GCATATAGGTATTACAAGGTGAAAGTCCGATTGT | 0.758 | 0.25 | 0.246 | 0.0719 | -0.375 | 1.38 | 0.78 | 0.981 | 0.434 | 0.722 | 1.46 | 1.46 | 0.48 | 1.21 | 0.307 | 0.0796 | 0.205 | 1.69 | 0.465 | 0.417
TCTTGTAGATCAACTGGAGGTTAAGAAAGATCGA | 0.425 | 1.71 | 1.03 | 1.22 | -0.276 | 1.53 | -0.287 | 1.31 | 2.76 | 1.89 | 1.68 | 0.919 | 0.402 | 0.432 | -0.255 | 0.704 | -0.291 | 1.13 | -0.0829 | 0.631
TAGCCTAGGTCATGCGGGCCAGGATAGTGTCGGC | 3.94 | 2.96 | 0.218 | 1.4 | -0.35 | 3.42 | 2.26 | 2.41 | 0.605 | 1.56 | 1.52 | 3 | -0.00181 | -0.781 | 0.191 | 1.29 | -0.269 | 1.89 | -0.855 | 3.74
GCATATAGGTAATACAAGGTGAAATTCCGATTGT | 1.74 | 2.2 | 0.342 | 0.712 | -0.117 | 1.67 | 1.51 | 0.952 | 0.515 | 0.795 | 3.71 | 2.81 | 0.826 | 1.54 | 0.323 | 0.55 | 0.0431 | 1.17 | 0.97 | 0.349
CCTAGCAGGCCAATCTGGGTCACTCTAGGCTTGA | 0.0739 | 0.774 | -0.56 | 0.28 | -1.07 | 2.36 | 1.46 | 1.75 | -0.203 | 0.673 | 3.94 | 4.77 | -0.959 | -1.14 | 0.236 | 0.544 | -0.524 | 1.17 | -1.01 | 1.28
GCTAGTTGGTCAGTAAAAGGTCACACATCGGTCG | 3.3 | 4.12 | 4.59 | 4.13 | 0.936 | 4.23 | 2.71 | 4.56 | 2.08 | 3.74 | 1.75 | 2.98 | 0.0513 | 0.435 | 4.49 | 4.7 | 1.49 | 5.23 | 2.58 | 4.26
CGAACTAGGTCAGAACAAGACAGTGAAGGATGAT | 0.848 | 0.591 | -0.0962 | 0.588 | -0.311 | 3.32 | 5.7 | 4.3 | 2.01 | 3.41 | 7.36 | 7.43 | 2.55 | 1.93 | 1.19 | 0.244 | 0.276 | 0.614 | 0.172 | 2.85
GTCCCAAGGTGAATAGGTCGTTGATGAGTAGGCG | 0.85 | 0.873 | -0.08 | 0.623 | -0.403 | 2.26 | 1.19 | 1.4 | 0.109 | 0.815 | 1.17 | 2.18 | -0.477 | -0.0374 | 1.53 | 0.817 | 0.264 | 2 | 0.909 | 2.12
CAAACTAGGTCAAGGACAAAGTCGGTTTGTGCCA | 3.65 | 2.54 | 0.38 | 1.43 | 0.178 | 4.59 | 7.75 | 6.74 | 4.87 | 6.38 | 8.57 | 8.47 | 0.998 | 1.42 | 2.03 | 1.6 | 0.0226 | 1.91 | -0.478 | 4.15
CCAGCTAGGTCATGGTCAGCTAATCTACAGTATG | 3.52 | 2.28 | 0.125 | 1.63 | -0.361 | 3.57 | 2.98 | 3.29 | 0.995 | 2.17 | 4.7 | 4.17 | 0.901 | 0.516 | 1.52 | 1.12 | -0.327 | 2.34 | 0.48 | 3.97
CCTAGCAGGCCAATCTGTGTCACTCAAGGCTTGA | -0.0282 | -0.198 | -0.502 | -0.335 | -0.193 | 0.394 | -0.0496 | -0.118 | -0.619 | -0.304 | 2.87 | 2.13 | -1.03 | -1.32 | -0.244 | -0.438 | -0.358 | -0.217 | -0.52 | 0.211
AGAATGAGGTTACGAAAGATCAGGGAAACGCTTG | 2.59 | 4.99 | -0.188 | 2.46 | -0.578 | 3.68 | 2.95 | 2.84 | 1.04 | 2.02 | 4.25 | 3.64 | 0.808 | 0.386 | 0.0598 | 1.44 | -0.57 | 2.32 | -0.313 | 2.21
CCTTACGGGTCACAAGGTTATAGCACGACGAGCG | 5.77 | 4.34 | 0.422 | 3.65 | 0.114 | 5.46 | 5.45 | 5.85 | 2.52 | 4.65 | 3.76 | 4.65 | 0.482 | 0.244 | 2.41 | 3.87 | 0.686 | 4.98 | 1.2 | 4.15
